Screen size: about 16,000 compounds; about 5,100 (32%) were called active. Roughly 25% stayed inconclusive and do not appear here. The list shows a part of the results. Values without a mark were called inactive. Calls follow the shape of the dose curve; as a rule, active = well fitted curve in the direction sought with a large enough effect; inconclusive = small, poorly fitted or top-dose-only effect, or effect the other way; inactive = no such curve, though single readings can be large or run the other way.

A word on the AC50: it is the midpoint of the concentration-response curve, whichever way the signal moves.
% is scaled to controls: 0 for no effect and ±100 for the full control effect.

The target of the assay is Cytochrome P450 3A4 (Homo sapiens) (UniProt P08684). Put plainly: Cytochrome panel assay with activity outcomes. As to conditions: recombinant CYP, pro-luciferin dealkylation, luminescence, p450-cyp3a4; series mostly up to 57.1 µM; activity, negative = inhibition: at the top concentration.
Chain of Cytochrome P450 3A4 (Homo sapiens) (P08684 whole entry, looked up): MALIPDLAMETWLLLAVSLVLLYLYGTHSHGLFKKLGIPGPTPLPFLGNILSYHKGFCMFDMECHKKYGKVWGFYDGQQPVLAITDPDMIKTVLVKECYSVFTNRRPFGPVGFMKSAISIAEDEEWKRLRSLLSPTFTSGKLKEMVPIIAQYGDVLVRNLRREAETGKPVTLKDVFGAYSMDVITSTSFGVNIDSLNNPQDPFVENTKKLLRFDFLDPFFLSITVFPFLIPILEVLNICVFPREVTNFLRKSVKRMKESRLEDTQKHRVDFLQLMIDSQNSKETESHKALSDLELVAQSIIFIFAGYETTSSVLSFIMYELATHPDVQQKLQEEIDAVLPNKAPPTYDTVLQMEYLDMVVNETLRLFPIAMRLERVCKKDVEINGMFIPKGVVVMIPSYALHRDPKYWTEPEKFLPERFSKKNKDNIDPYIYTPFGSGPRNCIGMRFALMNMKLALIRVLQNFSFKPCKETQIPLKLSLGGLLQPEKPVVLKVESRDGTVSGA
For the molecule `O=C(Cn1cc(C(=O)c2ccco2)c2ccccc21)NCc1ccco1`, the AC50 was 25.1 µM (active).
As to `CCOC(=O)C1C(=O)NC(C)C1c1ccccc1` (centres undefined), the activity, negative = inhibition was 1.56% [at 2.29 µM].
In the case of `CS(=O)(=O)N1CCC2(CC1)CN(Cc1nccs1)C2`, the “activity, negative = inhibition” value was 7.56%.
On to `CCCCCCCC/C=C\CCCCCCCC(=O)N[C@@H](CO)Cc1ccc(O)cc1`, for which the AC50 was 10 µM (active).
Still for that read-out and setting: the same measure for `Cc1ccccc1C(C(=O)NCc1ccccc1)N(Cc1ccco1)C(=O)c1ccccn1` (centres undefined): 3.16 µM (active).
In the case of `CC(=O)NCCNc1nc(-c2ccc(C(=O)N(C)C)cc2)nc2ccccc12`, the “activity, negative = inhibition” value is 3.16%.
Same read-out and setting: with `COCc1nnc(NC(=O)CCN2C(=O)c3ccccc3C2=O)s1` the figure was -15.1%.
As for `O=C(Nc1nn[nH]n1)c1nc(-c2ccccc2)cc(=O)[nH]1`, the activity, negative = inhibition was -3.85% [at 11.4 µM].
Turning to `N#CC1=C(N)OC2=C(C(=O)CCC2)C12CCC1(CC2)OCCO1`, the “activity, negative = inhibition” value is -15.2%.
Still for that read-out and setting: the same measure for `Nc1ncnc2c1cnn2-c1ccccc1`: -17.9%; for `Cn1c(=O)n2n(c1=O)[C@H]1[C@H](O)[C@H]3O[C@H]3C(=O)[C@H]1CC2`: -16.9% [at 11.4 µM].
On the same count and under the same terms, the same measure for `CC(C)N=C(N)/N=C(\N)Nc1ccc(Cl)cc1`: 4.7% [at 25.6 µM].
On the same count and under the same terms, with `COc1ccc(C(=O)Nc2ccc3c(c2)nc(CN2CCN(C(C)=O)CC2)n3C)cc1` the figure was -0.562% [at 2.29 µM].
Take `O=C(NCC1CCCO1)C1c2ccccc2C(=O)N1Cc1ccc2c(c1)OCO2` (centres undefined): the AC50 was 1.41 µM (active).
The same measure, in the same setting: the same measure for `COc1cccc(-c2ccc3ncnc(N4CCOCC4)c3c2)c1`: 10 µM (active).
Consider `O=C1[C@H]2[C@H]3[C@H](O)[C@H](O)C/C(=N/OCc4ccccc4)[C@H]3CC[C@@H]2C(=O)N1C[C@@H]1CCCO1`, for which the activity, negative = inhibition was -11.3% [at 11.4 µM].
With `CN(C)S(=O)(=O)Oc1cccc(C(=O)Nc2ccc(Cl)c(Cl)c2)c1`, the AC50 was 25.1 µM (active).
As to `O=C(c1cn(-c2ccccc2)nc1-c1cccs1)N1CCOCC1`, the AC50 was 15.8 µM (active).
The same measure, in the same setting: the same measure for `O=C(CSC1=NCCS1)N1CCN(c2ccc(Cl)cc2)CC1`: 15.8 µM (active).
In the case of `CN1CCCC2(CCN(C(=O)c3cccn3C)CC2)C1`, the “activity, negative = inhibition” value is -7.48%.
Same read-out and setting: with `Cc1ccc(/C=N/NC(=O)CSc2nc3ccccc3n2C)s1` the figure was -26.5% [at 2.29 µM]; with `COc1ccccc1CN1CCCC2(CCNCC2)C1`, -16.5%.
Take `Cc1c(C(=O)NN2CCOCC2)nn(-c2ccc(Cl)cc2Cl)c1-c1ccc(I)cc1`: the “activity, negative = inhibition” value was -26.3%.
`Cc1ccc(NC(=O)c2ccc(CSc3nnc(-c4ccncc4)n3C)cc2)cc1`: the “activity, negative = inhibition” value is -1.69%.
Same read-out and setting: with `CCC(=O)Nc1ncnc2ncn(C(=O)CC)c12` the figure was -6.29% [at 11.4 µM].
On the same count and under the same terms, with `O=C(O)C1(Nc2ccc(Cl)cc2)CCCC1` the figure was -9.17% [at 11.4 µM]; with `Cn1c(=S)c2[nH]c(SCCN3C(=O)c4ccccc4C3=O)nc2n(C)c1=O`, -20.9% [at 11.4 µM]; with `N#CCCn1c(=O)c(-c2cccc(C#N)c2)nc2cnc(Oc3ccccc3)nc21`, -12.2%.
Turning to `O=C(NCC1COc2ccccc2O1)C1CCN(S(=O)(=O)c2cccc3nsnc23)CC1` (centres undefined), the AC50 is 20 µM (active).
On to `Cn1c(=O)[nH]c(=O)c2c1nc(CN(Cc1ccccc1)Cc1ccccc1)n2CCN1CCOCC1`, for which the AC50 is 4.47 µM (active).
On the same count and under the same terms, with `c1ccc(Nc2ncnc3ccc(-c4ccc5c(c4)OCO5)cc23)cc1` the figure was 2.51 µM (active).
For the molecule `CC[C@@]1([N+](=O)[O-])C[C@H]2C=C[C@@H]1C2`, the “activity, negative = inhibition” value is -4.49% [at 11.4 µM].
Take `O=C(NC(NCc1ccccc1)C(Cl)(Cl)Cl)c1cccnc1` (centres undefined): the AC50 is 12.6 µM (active).
`Cc1ccc(OCC(=O)NNC(=O)CCC(=O)NCc2ccccc2)cc1`: the “activity, negative = inhibition” value is -28.6%.
Regarding `COc1cc2cc(CN(CCCO)S(=O)(=O)c3ccccc3Cl)c(=O)[nH]c2cc1OC`, the concentration at half-maximal activity (AC50) was 14.1 µM (active).
On the same count and under the same terms, with `CN(C)c1ncnc2ccc(-c3cccnc3)cc12` the figure was 1 µM (active).
Take `C[C@@H](C(=O)Nc1ccc2ccccc2c1)[C@@H]1C[C@@]1(C)[C@@H](NC(=O)c1cnccn1)c1ccccc1`: the AC50 was 1 µM (active).
`C[C@@](N)(C(=O)O)c1ccc(S(=O)(=O)O)cc1`: the “activity, negative = inhibition” value was -3.33%.
Same read-out and setting: with `Cc1cc(NC(=O)c2ccc(S(=O)(=O)N(C)C)cc2)n(-c2ccccn2)n1` the figure was 8.07%.
Regarding `O=C(NC1CCCCC1)C(c1ccccc1)N1CCOCC1` (centres undefined), the concentration at half-maximal activity (AC50) is 11.2 µM (active).
As to `COc1ccccc1C(c1nnnn1C(C)(C)C)N1CCN(Cc2ccncc2)CC1` (centres undefined), the half-maximal activity concentration (AC50) is 3.16 µM (active).
Consider `Cc1cc2nnc(SCC(=O)OC(C)C)n2c2ccccc12`, for which the “activity, negative = inhibition” value was -9.9%.
In the case of `O=C(O)CSc1nc2ccccc2[nH]1`, the activity, negative = inhibition was 2.87% [at 11.4 µM].
Turning to `CCn1c2ccccc2c2cnc(N=CN(C)C)c(C#N)c21`, the half-maximal activity concentration (AC50) is 7.94 µM (active).
Consider `CN(C)c1ncc2nc(-c3ccc(F)cc3)c(=O)n(C)c2n1`, for which the “activity, negative = inhibition” value was 18.7%.
Take `CS(=O)(=O)Nc1cccc(-c2ccc3ncnc(Nc4ccccc4)c3c2)c1`: the AC50 was 10 µM (active).
For `COc1ccc(C(C(=O)NCc2ccccc2)N(Cc2cccs2)C(=O)c2cnccn2)cc1` (centres undefined), the half-maximal activity concentration (AC50) was 0.708 µM (active).
The same measure, in the same setting: the same measure for `O=C(OCn1nnc2ccccc2c1=O)c1cccnc1`: 8.91 µM (active).
On to `CCOCCCn1cnc2c([nH]c3cc(OC)ccc32)c1=O`, for which the “activity, negative = inhibition” value was -26.5%.
